Where “and” joins values, the source holds several entries; their conditions need not be identical. Identical values can stand only once. Unmarked numbers belong to inactive results. Records with an inconclusive call do not appear. Where a call stands in place of a potency, no number is given. Calls of active or inactive are those of the source. Unless noted, calls come from the whole dose curve; as a rule, active = well fitted curve in the direction sought with a large enough effect in the repeat runs; inconclusive = weak or mixed curves; inactive = no such curve, though single readings can be large; an effect the other way counts as inactive or inconclusive.
Columns and labels:
[1] = qHTS assay for small molecule agonists of the p53 signaling pathway (AID 651631; calls by dose curve; note: nearly all actives have a fitted effect of over 15% in size)
In short: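 Testing took place in human colorectal HCT-116 cells with stable p53RE-driven beta-lactamase. After 16 h of compound exposure at 37 °C, a FRET substrate was added and fluorescence recorded 2 h later.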

[2] = qHTS assay for small molecule agonists of the p53 signaling pathway - cell viability (AID 651633; calls by dose curve; note: series mostly up to about 83 µM; nearly all actives have a fitted effect of over 30% in size)
In short: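 Viability counter-read: CellTiter-Glo luminescence (30 min, room temperature) in the same p53RE-bla plates. These plates had been exposed to compounds for 16 h at 37 C.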

[3] = qHTS assay for small molecules that induce genotoxicity in human embryonic kidney cells expressing luciferase-tagged ATAD5 - cell viability (AID 651634; calls by dose curve; note: nearly all actives have a fitted effect of over 25% in size)
In short: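 HEK293T cells expressing luciferase-tagged ATAD5 were exposed to compound or DMSO for 15.5 hr at 37C, 5% CO2. Viability was then read as live-cell protease activity by CellTiter-Fluor fluorescence after 30 min at 37C.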

[4] = qHTS assay for small molecule disruptors of the mitochondrial membrane potential - cell viability (AID 720634; calls by dose curve;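 note: human HepG2 liver cancer cells; series mostly up to about 83 µM; nearly all actives have a fitted effect of over 20% in size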)
In short: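 HepG2 cells seeded overnight at 37 C, then exposed to compound or DMSO for 1 hr at 37 C, 5% CO2. m-MPI dye added, then CellTiter-Glo for 30 min at room temperature; viability read as ATP luminescence.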

[5] = qHTS assay for small molecule disruptors of the mitochondrial membrane potential (AID 720635); note: potency is the fitted concentration of half-maximal effect
In short: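 Mitochondrial membrane potential tracked with Mito-MPS dye, red aggregates (ex 540/em 590 nm) against green monomers (ex 490/em 535 nm). Compound treatment 1 hr at 37C, dye 30 min in HepG2.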

[6] = qHTS assay to test for compound auto fluorescence at 590 nm (red) in HepG2 cells (AID 720674)
In short: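 Red autofluorescence (Ex/Em 540/590 nm, Rose Bengal sodium equivalents) was measured in HepG2 cells, 2,000 per well in MEM plus 10% FBS, plated overnight at 37 C. Readings were taken 1 hr after adding 23 nL compound or DMSO, at 37 C and 5% CO2.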

[7] = qHTS assay to test for compound auto fluorescence at 535 nm (green) in HepG2 cells (AID 720675)
[8] = qHTS assay to test for compound auto fluorescence at 460 nm (blue) in HEK293 cells (AID 720678)
In short: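 Measured: blue fluorescence (Ex 405/Em 460 nm) of compound-treated HEK293 cells, incubated overnight at 37C with 5% CO2 and scaled to triamterene equivalents.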

[9] = qHTS assay to test for compound auto fluorescence at 590 nm (red) in HEK293 cells (AID 720679)
In short: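 Using HEK293 cells at 2,000 per well, the screen added 23 nL of each compound after cell attachment and incubated overnight (37C, 5% CO2). The plate reader then captured red-label fluorescence, Ex/Em 540/590nm.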

[10] = qHTS assay to test for compound auto fluorescence at 535 nm (green) in HEK293 cells (AID 720680)
[11] = qHTS assay to test for compound auto fluorescence at 460 nm (blue) in HEK293 cell free culture (AID 720681)
In short: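 Blue fluorescence (Ex 405/Em 460 nm, triamterene-equivalent) was read immediately after pin transfer of compound or DMSO into medium (DMEM, 10% FBS) without cells.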

[12] = qHTS assay to test for compound auto fluorescence at 590 nm (red) in HEK293 cell free culture (AID 720683)
In short: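 Red-channel autofluorescence of compounds in culture medium (DMEM, 10% FBS), no cells, measured at 540/590 nm. Rose Bengal sodium is the reference fluorophore for equivalence.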

[13] = qHTS assay to test for compound auto fluorescence at 460 nm (blue) in HepG2 cell free culture (AID 720685)
In short: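 Compound (23 nL) or DMSO pinned into cell-free MEM with 10% FBS; blue fluorescence read at 405/460 nm excitation/emission, expressed as auto-fluorescence equivalency to triamterene.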

[14] = qHTS assay to test for compound auto fluorescence at 535 nm (green) in HepG2 cell free culture (AID 720686)
[15] = qHTS assay to test for compound auto fluorescence at 460 nm (blue) in HepG2 cells (AID 720687)
In short: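 Blue-channel autofluorescence (Ex/Em 405/460 nm, triamterene-equivalent) was measured after 1 hr compound exposure at 37 C, 5% CO2. Cells were HepG2, plated overnight at 37 C in MEM plus 10% FBS.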

[16] = qHTS assay to test for compound auto fluorescence at 535 nm (green) in HEK293 cell free culture (AID 720682)
In short: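 DMEM + 10% FBS, cell-free; cpd or DMSO pinned in; Ex485/Em535 read; output as fluorescein-equivalent signal.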

[17] = qHTS assay to test for compound auto fluorescence at 590 nm (red) in HepG2 cell free culture (AID 720684)
In short: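 Plate contents were MEM with 10% FBS plus test compound or DMSO, no cells. Fluorescence was recorded with 540 nm excitation and 590 nm emission.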

[18] = molecular target: Glucocorticoid receptor (Homo sapiens) (UniProt P04150); experiment: qHTS assay to identify small molecule agonists of the glucocorticoid receptor (GR) signaling pathway (AID 720691; active = well fitted activation curve with a large enough effect in the signal ratio in the repeat runs, not every such curve was filed as active; the % refers to the signal ratio)
Chain of Glucocorticoid receptor (Homo sapiens) (P04150 whole entry, looked up): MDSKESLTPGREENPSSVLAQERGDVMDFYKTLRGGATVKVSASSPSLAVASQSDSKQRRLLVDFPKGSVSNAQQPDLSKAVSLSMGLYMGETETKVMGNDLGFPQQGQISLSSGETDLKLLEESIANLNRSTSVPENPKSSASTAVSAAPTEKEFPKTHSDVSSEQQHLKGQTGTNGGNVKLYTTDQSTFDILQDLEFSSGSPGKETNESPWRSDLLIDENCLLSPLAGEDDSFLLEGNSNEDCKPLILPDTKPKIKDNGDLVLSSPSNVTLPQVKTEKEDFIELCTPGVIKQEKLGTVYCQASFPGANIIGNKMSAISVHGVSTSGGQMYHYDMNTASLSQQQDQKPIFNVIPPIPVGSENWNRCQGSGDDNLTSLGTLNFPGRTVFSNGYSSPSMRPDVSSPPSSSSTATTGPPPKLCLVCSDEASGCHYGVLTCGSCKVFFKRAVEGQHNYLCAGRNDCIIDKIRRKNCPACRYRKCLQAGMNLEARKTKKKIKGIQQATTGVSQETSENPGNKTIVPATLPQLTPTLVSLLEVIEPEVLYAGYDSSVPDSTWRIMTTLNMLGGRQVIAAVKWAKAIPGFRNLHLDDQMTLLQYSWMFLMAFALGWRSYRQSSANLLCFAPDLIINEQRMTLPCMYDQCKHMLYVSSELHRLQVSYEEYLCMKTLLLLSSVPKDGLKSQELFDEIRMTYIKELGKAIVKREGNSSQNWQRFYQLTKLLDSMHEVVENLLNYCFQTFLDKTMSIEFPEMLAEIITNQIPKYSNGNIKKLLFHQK
In short: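 GR-bla HeLa cells (beta-lactamase reporter under glucocorticoid response element) were plated 4 h at 37 C/5% CO2, given compounds in DMSO, and incubated 18 h at 37 C. LiveBLAzer B/G FRET substrate was added for 2 h at room temperature, then fluorescence intensity read.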

[19] = molecular target: Glucocorticoid receptor (Homo sapiens) (UniProt P04150); experiment: qHTS assay to identify small molecule antagonists of the glucocorticoid receptor (GR) signaling pathway (AID 720692; active = well fitted inhibition curve with a large enough effect in the signal ratio in the repeat runs, not every such curve was filed as active; the % refers to the signal ratio)
In short: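 GR-bla HeLa cells (beta-lactamase reporter under glucocorticoid response element) were pre-plated 4 h at 37 C, treated with compounds plus 5 nM dexamethasone (final) for 18 h, then read by LiveBLAzer B/G FRET fluorescence after 2 h.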

[20] = qHTS assay for small molecules that induce genotoxicity in human embryonic kidney cells expressing luciferase-tagged ATAD5 (AID 651632); note: nearly all actives have a fitted effect of over 15% in size
In short: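 HEK293T cells carrying a luciferase reporter tagged to ATAD5 were exposed to compound or DMSO vehicle for 16 hr at 37C, 5% CO2. Amplite was added, and after 30 min at room temperature luciferase activity was read as a marker of ATAD5 induction.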

SMILES | Potency [1] | Potency [2] | Potency [3] | Potency [4] | Potency [5] | outcome [6] | outcome [7] | outcome [8] | outcome [9] | outcome [10] | outcome [11] | outcome [12] | outcome [13] | outcome [14] | outcome [15] | outcome [16] | outcome [17] | outcome [18] | Potency [19] | Potency [20]
CSc1nc(N=[N+]=[N-])nc(NC(C)C)n1 | inactive | inactive | inactive | inactive | inactive | inactive | inactive | inactive | inactive | inactive | inactive | inactive | inactive | inactive | inactive |  |  |  |  | 
Cc1cccc(C#N)c1 | inactive |  | inactive | inactive |  | inactive | inactive | inactive | inactive | inactive | inactive | inactive | inactive | inactive | inactive | inactive | inactive | inactive | inactive | 
CCCCCCBr | inactive | inactive | inactive | inactive | inactive | inactive | inactive | inactive | inactive | inactive | inactive | inactive | inactive | inactive | inactive | inactive | inactive |  |  | 
CCN(CC)C(=O)[C@@H]1C=C2c3cccc4[nH]cc(c34)C[C@H]2N(C)C1 | inactive |  |  | inactive | 8.98 µM (active) and 6.68 µM (active) | inactive | inactive | inactive | inactive | inactive |  | inactive |  | inactive | inactive | inactive | inactive | inactive | inactive | 
O=C(O)c1cccc(Cl)c1 |  | inactive | inactive | inactive |  | inactive | inactive | inactive | inactive |  | inactive | inactive | inactive | inactive | inactive |  | inactive |  |  | inactive
Nc1cc2c3c(c1)C(c1ccccc1)=N[C@@H](NC(=O)c1cccnc1)C(=O)N3CC2 |  | inactive | inactive | inactive |  | inactive | inactive | inactive | inactive |  |  | inactive | inactive | inactive |  | inactive | inactive | inactive | inactive | inactive
CCOc1nc(C(Cl)(Cl)Cl)ns1 |  | inactive |  | inactive |  | inactive | inactive | inactive | inactive | inactive | inactive |  | inactive | inactive | inactive | inactive |  |  |  | inactive
ClC(Cl)Br |  | inactive | inactive | inactive | inactive | inactive | inactive | inactive | inactive |  | inactive |  | inactive | inactive | inactive | inactive | inactive | inactive |  | inactive
COC(=O)C(C)Oc1ccc(Oc2ccc(Cl)cc2Cl)cc1 (stereo unspecified) |  | inactive | inactive | inactive |  | inactive | inactive | inactive | inactive | inactive |  | inactive | inactive | inactive | inactive | inactive | inactive | inactive |  | inactive
COC(=O)c1ccccc1S(=O)(=O)NC(=O)Nc1nc(C)cc(C)n1 |  | inactive |  | inactive |  | inactive | inactive | inactive | inactive | inactive | inactive | inactive | inactive | inactive |  | inactive | inactive | inactive | inactive | inactive
COC(=O)C1=CCCN(C)C1 |  |  | inactive | inactive | inactive | inactive | inactive | inactive | inactive | inactive | inactive | inactive | inactive | inactive |  | inactive | inactive | inactive | inactive | inactive
O=C(Cc1ccccc1)OCc1ccccc1 |  | inactive | inactive | inactive |  | inactive | inactive | inactive | inactive |  | inactive | inactive | inactive | inactive | inactive | inactive |  | inactive | inactive | inactive
COc1cc(C[C@@H](C)N)c(OC)cc1C |  | inactive | inactive | inactive | inactive |  | inactive | inactive | inactive | inactive | inactive | inactive | inactive | inactive | inactive | inactive |  | inactive | inactive | inactive
CC1(C)COP(Oc2ccccc2)OC1 |  | inactive |  | inactive | inactive |  | inactive | inactive | inactive | inactive | inactive |  | inactive | inactive | inactive | inactive | inactive | inactive | inactive | inactive
CCSC(=O)N(CC)C1CCCCC1 |  | inactive |  | inactive |  | inactive | inactive | inactive | inactive |  | inactive |  |  | inactive | inactive | inactive | inactive | inactive |  | inactive
CCN(CC)C(C)C(=O)c1ccccc1 (stereo unspecified) |  | inactive | inactive | inactive | inactive | inactive | inactive | inactive | inactive | inactive | inactive | inactive | inactive | inactive |  | inactive | inactive |  |  | inactive
CC(=O)C(Cl)Cl |  | inactive | inactive | inactive |  | inactive | inactive | inactive | inactive | inactive | inactive | inactive | inactive | inactive |  | inactive | inactive | inactive | inactive | inactive

From PubChem BioAssay (Tox21)
